ALOX12 inh: Primary qHTS assay for inhibitors of human arachidonate 12S-lipoxygenase (ALOX12): Round 2. purified 12hLO, xylenol orange hydroperoxide absorbance. 580,000 compounds, 1.1% hits. Potency, µM (series often up to 108 µM), for inactives: at the top dose activity change, negative = inhibition, most hits filed as inhibitors. Polyunsaturated fatty acid lipoxygenase ALOX12 (Homo sapiens), P18054
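Purified human 12hLO (150 nM final) in 25 mM Hepes, 0.01% Triton X-100, pH 7.0 was preincubated 15 min at room temperature with compound. Then 40 uM arachidonic acid was added, 30 min. Hydroperoxide was read by Fe-XO absorbance ratio 573/405 nm.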
DT40 TDP1 CPT: qHTS for Inhibitors of human tyrosyl-DNA phosphodiesterase 1 (TDP1): qHTS in cells in presence of CPT; chicken DT40 Tdp1-/-;hTDP1 cells + 20 nM CPT, ATP luminescence, 48 h; Potency, µM (titrated, usually from 46.2 µM), for inactives: at the highest dose activity change, negative = growth inhibition, most hits filed as inhibitors; 420,000 compounds, 12% hits; further: nearly all actives have a fitted effect of over 55% in size
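Chicken DT40 Tdp1-/- cells complemented with human TDP1, 400 cells/well, exposed to compounds plus 20 nM camptothecin for at least 48 h at 37 C; viability read as ATP content by CellTiter-Glo luminescence.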
VP16 counter: VP16 counterscreen qHTS for inhibitors of ROR gamma transcriptional activity; Drosophila S2 Gal4-VP16 UAS-luciferase, luminescence, 20 h; Potency, µM (highest dose often 53.6 µM), for the others: at the highest dose activity, negative = inhibition, hits mostly inhibitors; 310,000 compounds, 3.5% hits; AID 2546, 2010;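 further: Gal4-VP16 expression switched on by copper sulfate through the metallothionein promoter; nearly all actives have a fitted effect of over 50% in size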
ELG1 DNA repair: qHTS screen for small molecules that inhibit ELG1-dependent DNA repair in human embryonic kidney (HEK293T) cells expressing luciferase-tagged ELG1; 330,000 compounds, 2.3% hits; Potency, µM (series often up to 46.1 µM), for the others: top-dose activity change, negative = inhibition, actives largely listed as inhibitors; HEK293T ELG1-luciferase reporter, luminescence, 16 h; DNA damage induced by 5-fluorouridine; further: nearly all actives have a fitted effect of over 55% in size
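Quantitative HTS, concentration-response format. 2,000 cells/well co-treated with 5-fluorouridine and compound, 16 hr in 5% CO2 at 37 °C; ONE-Glo luminescence read after 30 min.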
RORgamma inh: qHTS for inhibitors of ROR gamma transcriptional activity | Drosophila S2 Gal4-RORgamma UAS-luciferase reporter, 20 h | Potency, µM (titrated, usually from 53.6 µM), for the others: at the highest dose activity change, negative = inhibition, actives largely listed as inhibitors | 310,000 compounds, 5.4% hits | AID 2551, 2010; further: nearly all actives have a fitted effect of over 60% in size
Target sequence (P51450 whole entry, looked up, the tested form may be a part): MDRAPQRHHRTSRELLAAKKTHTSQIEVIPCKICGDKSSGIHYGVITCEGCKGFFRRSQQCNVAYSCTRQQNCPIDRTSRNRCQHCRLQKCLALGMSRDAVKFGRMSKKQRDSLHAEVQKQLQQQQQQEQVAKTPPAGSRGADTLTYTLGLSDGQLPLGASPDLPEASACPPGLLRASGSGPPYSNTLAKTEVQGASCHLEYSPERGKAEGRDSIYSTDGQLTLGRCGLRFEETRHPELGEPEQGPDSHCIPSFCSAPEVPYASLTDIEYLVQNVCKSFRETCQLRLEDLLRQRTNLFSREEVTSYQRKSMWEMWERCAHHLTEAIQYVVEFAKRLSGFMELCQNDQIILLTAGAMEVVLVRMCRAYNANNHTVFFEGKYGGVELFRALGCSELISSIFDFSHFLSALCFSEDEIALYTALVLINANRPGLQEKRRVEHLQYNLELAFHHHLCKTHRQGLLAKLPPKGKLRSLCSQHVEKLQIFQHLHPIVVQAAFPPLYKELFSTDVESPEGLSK
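In this cell-based reporter format, copper sulfate (700 uM final) drives Gal4–ROR gamma fusion expression from a metallothionein promoter in Drosophila Schneider cells; compounds preincubated 1 hr, reporter read after 20 hr at ambient temperature.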
DT40 TDP1 no CPT: qHTS for Inhibitors of human tyrosyl-DNA phosphodiesterase 1 (TDP1): qHTS in cells in absence of CPT. Potency, µM (top dose mostly 46.2 µM), for the others: at the top dose activity change, negative = growth inhibition, usual class: inhibitors. DT40 Tdp1-/- hTDP1 cells, no CPT, ATP luminescence, 48 h. 420,000 compounds, 15% hits. AID 686978, 2013; further: nearly all actives have a fitted effect of over 55% in size
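Readout: luminescence from CellTiter-Glo after 30 min in the dark at RT. Cells: DT40 Tdp1-/- with stable hTDP1, 400/well. Exposure: compounds alone, ≥48 hr, 37 °C.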
* marks the source's active call; other numbers are inactive results; ! = repeats disagree; [ ] = remark or other dose. Sampled rows, rich in hits. Any-hit rate of the full collection: about 15%. The call rests on the fitted dose curve; in most records, active means well fitted curve in the direction sought with a large enough effect; inconclusive means small, poorly fitted or top-dose-only effect, or another doubt; inactive means no such curve, though single readings can be large; an effect the other way counts as inactive or inconclusive. On the % scale 0 is the no-effect control and ±100 the full control effect; potency means the concentration at half of the fitted maximal effect.

COc1cccc(N2C(=O)NC(=O)/C(=C/c3ccc4c5c(cccc35)CC4)C2=O)c1 was read as ALOX12 inh 40µM*, VP16 counter -8%, ELG1 DNA repair 1% and RORgamma inh 17%.
Screening O=C(Cc1ccc(F)cc1Cl)N1C[C@H]2CC[C@@H]1CN(Cc1cccnc1)C2 returned ALOX12 inh 15%.
`O=C(c1ccc(Cl)cc1)c1cn(Cc2ccccc2)c2cc3c(cc2c1=O)OCCO3` gave ALOX12 inh 0%, DT40 TDP1 CPT inconclusive and DT40 TDP1 no CPT 23µM*.
Cc1ccc(Cl)cc1N1CCN(C(=O)C2CCN(Cc3nc(-c4ccc(Cl)cc4)oc3C)CC2)CC1 was read as ALOX12 inh inconclusive, DT40 TDP1 CPT inconclusive and DT40 TDP1 no CPT 15µM*.
CSc1ccccc1C(=O)C1CCCN(Cc2cccc(C)n2)C1 (stereo unspecified) was read as ALOX12 inh -8%, DT40 TDP1 CPT inconclusive, VP16 counter 20µM*, ELG1 DNA repair -15%, RORgamma inh 4.5µM* and DT40 TDP1 no CPT inconclusive.
`CCOC(=O)[C@]12Cc3cc(OC)ccc3[C@H]1N(C1CCCCC1)C(=O)c1ccccc12` gave ALOX12 inh -69%, DT40 TDP1 CPT 2.1µM* and DT40 TDP1 no CPT 2.3µM*.
`CN1CC(C(=O)c2ccc(Cl)cc2)C(c2ccc(N(C)C)cc2)C1` (stereo unspecified) gave ALOX12 inh -17%, DT40 TDP1 CPT 21µM*, VP16 counter -2%[10 µM], ELG1 DNA repair 8%, RORgamma inh -21% and DT40 TDP1 no CPT inconclusive.
CC(C)CCOc1cccc(CCN)c1 was read as ALOX12 inh 4%.
For O=[N+]([O-])c1ccc(C[n+]2c(-c3ccccc3)cc(-c3ccccc3)cc2-c2ccccc2)cc1 the results were ALOX12 inh -4%, DT40 TDP1 CPT 2.6µM*, ELG1 DNA repair inconclusive and DT40 TDP1 no CPT 2.3µM*.
Screening Cc1cccc(N2CCc3c2nc2ccccc2c3N)c1 returned ALOX12 inh inconclusive, DT40 TDP1 CPT 15µM*, VP16 counter 19%, ELG1 DNA repair inconclusive, RORgamma inh inconclusive and DT40 TDP1 no CPT inconclusive.
Screening CCCC1=Nc2cc(C(=O)NC3CCC(C)CC3)ccc2Sc2ccccc21 (stereo unspecified) returned ALOX12 inh -1%, DT40 TDP1 CPT 6.5µM* and DT40 TDP1 no CPT 4.1µM*.
Cc1cccc(N2C(=O)/C(=C/c3ccc(N4CCN(C)CC4)o3)C(=O)NC2=S)c1C was read as ALOX12 inh 45µM*, DT40 TDP1 CPT -12%, VP16 counter -12%, ELG1 DNA repair -9%, RORgamma inh inconclusive and DT40 TDP1 no CPT -28%.
`Cc1noc(C)c1S(=O)(=O)N1[C@H]2CC[C@@H]1c1cnc(-c3ccccc3)nc1C2` gave ALOX12 inh 6%.
`Cc1ccc(-c2nc3ccccc3c(=O)n2-c2nccs2)cc1` gave ALOX12 inh 13%, DT40 TDP1 CPT -23%, VP16 counter 11µM*, ELG1 DNA repair -9%, RORgamma inh 5.6µM* and DT40 TDP1 no CPT -30%.
Screening CC1=CC(=C2C(=O)NC(=O)NC2=O)C=C(C(F)(F)F)N1Cc1ccccc1 returned ALOX12 inh -20%, DT40 TDP1 CPT inconclusive, VP16 counter -10%, ELG1 DNA repair inconclusive, RORgamma inh 0% and DT40 TDP1 no CPT 18µM*.
COC(=O)C1=C(c2ccc(F)cc2OCc2ccccc2)C[C@@H]2CC[C@H]1N2C(=O)NCCO was read as DT40 TDP1 CPT 3%, ELG1 DNA repair 19% and DT40 TDP1 no CPT -19%.
Screening Cc1ccc2c(n1)N(C)[C@H](CO)CCN(CC(C)(C)C)C2 returned ALOX12 inh 24%[176 µM].
O=c1[nH]c2ccccc2n1C1CCN(Cc2ccc(-c3[nH]c4cc5ncnc5cc4nc3-c3ccccc3)cc2)CC1 was read as ALOX12 inh -23%[57.4 µM], DT40 TDP1 CPT 2.3µM*, VP16 counter -20%, RORgamma inh 13% and DT40 TDP1 no CPT 2.9µM*.
For CC(=O)O[C@H]1C[C@H](O[C@H]2[C@@H](O)C[C@H](O[C@H]3[C@@H](O)C[C@H](OC4CC[C@@]5(C)C(CC[C@@H]6[C@@H]5CC[C@]5(C)[C@@H](C7=CC(=O)OC7)[C@@H](O)C[C@]65O)C4)O[C@@H]3C)O[C@@H]2C)O[C@H](C)[C@H]1O[C@@H]1O[C@H](CO)[C@@H](O)[C@H](O)[C@H]1O (stereo partly specified) the results were ALOX12 inh 11%, DT40 TDP1 CPT 3.3µM* and DT40 TDP1 no CPT 2.4µM*.
O=C1NC(=O)N(Cc2ccco2)C(=O)/C1=C/c1cccn1CCOc1ccccc1Cl was read as ALOX12 inh inconclusive, DT40 TDP1 CPT -22%, VP16 counter inconclusive, ELG1 DNA repair inconclusive, RORgamma inh 12% and DT40 TDP1 no CPT -7%.
Screening O=C(Cc1ccc(Cl)cc1)N1Cc2ccccc2CC2(CCCN2CC2CCNC2)C1 (stereo unspecified) returned ALOX12 inh 6%[6.33 µM].
COc1ccc(N2C(=O)/C(=C/c3ccc(OC)c(OC)c3)C(=O)NC2=S)cc1 was read as ALOX12 inh 50µM*, DT40 TDP1 CPT -4%, VP16 counter inconclusive, ELG1 DNA repair -5%, RORgamma inh -25% and DT40 TDP1 no CPT 4%.
Screening COc1cccc(CN2CCCCCCNC(=O)[C@@H]3CCC[C@@H]32)n1 returned ALOX12 inh 281%.
Screening COc1ccc(CN2CCN(C(=O)COc3ccccc3)CC2)c(OC)c1 returned ALOX12 inh inconclusive, DT40 TDP1 CPT -25% and DT40 TDP1 no CPT inconclusive.
`CCC(=O)c1ccc(OCC(=O)N2CCN(CC(=O)Nc3ccccc3C(F)(F)F)CC2)cc1` gave ALOX12 inh -17%, DT40 TDP1 CPT inconclusive, ELG1 DNA repair 16µM* and DT40 TDP1 no CPT 15µM*.
